From PubChem BioAssay come the findings set out here.

Test [1] has as its system Wnt5a (protein binding on small-molecule microarray). Nature of the test: Wnt5a binders on small-molecule microarray, primary screen, biophysical, 635/667 nm fluorescence (AID 1142).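 Note: fluorescence read at 667 nm with signal to noise per printed feature.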 To be noted: 635 nm fluorescence, higher = more signal.
Test [2] can be described thus: cell viability in Huh7 cells, primary screen, cytotoxicity control for HCV replication inhibitor project, CellTiter-Glo luminescence, basal, 48 h (AID 1143).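 Note: Huh7 hepatoma cells carrying a hepatitis C replication reporter with no stimulus; test concentration not given here.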 To be noted: Huh7 HCV replicon, higher = more signal, called active from +8 up or from −8 down. For orientation: In ATP-based viability assays light output follows the ATP content of the culture.
Test [3] can be described thus: P. aeruginosa biofilm formation inhibitors, primary screen, PAO1 strain, BacTiter-Glo luminescence, LB-PBS (AID 1144). To be noted: 12 h, higher = more signal.
Test [4] in a line: CREB reporter modulators without forskolin, primary screen, cell-based, PC12, CRE-LacZ reporter, unstimulated (AID 1145). To be noted: no forskolin, luminescence, 4.5 h, higher = more signal, called active from +8 up or from −8 down.
Test [5] can be described thus: CREB reporter modulators under forskolin, primary screen, cell-based, PC12, CRE-LacZ reporter, forskolin-stimulated (AID 1146).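 Note: PC12 cells with 6xCRE LacZ reporter stimulated by forskolin 10 µM; beta-galactosidase reporter signal reflecting CREB driven transcription.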 To be noted: luminescence, 4.5 h, higher = more signal, called active from +8 up or from −8 down.
For test [6], the target named is Streptavidin (Streptomyces avidinii) (UniProt P22629). Nature of the test: streptavidin binders on small-molecule microarray, primary screen, artefact control for SMM compound annotation, biophysical, 635/667 nm fluorescence (AID 1147).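 Note: signal reflects streptavidin binding to arrayed compounds as a control protein.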 To be noted: streptavidin binding, higher = more signal.
Streptavidin (Streptomyces avidinii), sequence (P22629 whole entry, looked up): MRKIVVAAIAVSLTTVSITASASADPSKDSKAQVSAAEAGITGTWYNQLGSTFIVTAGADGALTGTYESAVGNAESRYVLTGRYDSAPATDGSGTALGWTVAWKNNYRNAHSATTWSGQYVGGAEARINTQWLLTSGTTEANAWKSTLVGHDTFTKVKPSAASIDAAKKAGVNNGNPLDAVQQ
Test [7] can be described thus: small-molecule binders of probe aInhba, primary screen, biochemical, small-molecule microarray, 635/667 nm fluorescence (AID 1148).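 Note: score merges 667nm spot fluorescence with signal-to-noise for antibody binding to printed compounds.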 The note with it: higher = more signal.
Test [8] concerns the target Torsin-1A (Homo sapiens) (UniProt O14656). Nature of the test: torsin A binders from cell lysate, primary screen, small-molecule microarray, wild-type, 635/667 nm (AID 1149). To be noted: COS7 hTOR1A-WT lysate, 635 nm fluorescence, higher = more signal.
For test [9] the target is unchanged. Nature of the test: small-molecule binders of mutant TOR1A in lysate, primary screen, cell lysate, small-molecule microarray, COS7 lysate, 635/667 nm fluorescence (AID 1150).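 Note: score pools 667 nm emission and signal to noise measuring lysate protein binding.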 The note with it: COS7 hTOR1A mutant lysate, 635 nm fluorescence, higher = more signal.
Test [10] concerns Sonic hedgehog protein (Shh). Nature of the test: small-molecule binders of Shh protein, primary screen, biochemical, small-molecule microarray, 635/667 nm fluorescence (AID 1151).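 Note: Shh protein binding to compounds spotted on small-molecule microarray slides; score combines spot fluorescence intensity with signal-to-noise across triplicate slides.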 The note with it: small-molecule microarray binding, 635 nm fluorescence; higher = more signal.
Test [11] can be described thus: E. coli DRC41 culture turbidity changes, primary screen, E. coli filamentation inducer project, strain DRC41, OD650, 48 h (AID 1152).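 Note: E. coli MC1000 strain DRC41 lacking acrAB efflux pump and sulA.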 The note with it: E. coli DRC41 (acrAB sulA), higher = more signal, called active from +8 up or from −8 down.
Test [12] in a line: small-molecule binders of probe aLefty1, primary screen, biochemical, small-molecule microarray, 635/667 nm fluorescence (AID 1153).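 Note: score merges spot fluorescence with signal-to-noise ratio from the scanned slide images.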 To be noted: higher = more signal.
Test [13] is described as follows: PSAC antagonists in infected red cells, primary screen, cell-based, P. falciparum Indochina, OD700, 1 h (AID 1154). To be noted: P. falciparum Indochina infected RBC osmotic lysis, higher = more signal, called active from +8 up or from −8 down.
Test [14] can be described thus: PSAC antagonists in infected red cells, primary screen, cell-based, P. falciparum Indochina, OD700, 2 h (AID 1155).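 Note: lysis reports solute entry through the parasite surface anion channel PSAC; channel blockers reduce lysis of infected cells.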 To be noted: P. falciparum Indochina infected erythrocytes, osmotic lysis OD700; higher = more signal, called active from +8 up or from −8 down.
The nature of test [15]: osmotic lysis modulators in infected erythrocytes, primary screen, PSAC antagonist project, cell-based, P. falciparum Indochina, OD700, 3 h (AID 1156). The note with it: higher = more signal, called active from +8 up or from −8 down.
Test [16] is described as follows: PSAC antagonists in infected red cells, primary screen, cell-based, P. falciparum Indochina, OD700, 18 h (AID 1157). To be noted: P. falciparum Indochina infected erythrocytes, osmotic lysis OD700, 18 h; higher = more signal, called active from +8 up or from −8 down.
Test [17] in a line: modulators of S6 phosphorylation in cells, primary screen, cell-based, A549, cytoblot, luminescence, serum-stimulated (AID 1158).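 Note: serum-stimulated A549 lung adenocarcinoma cells; signal is phosphorylated S6 detected by cytoblot immunostaining with HRP secondary.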 To be noted: A549 phospho-S6 cytoblot, 5 h, higher = more signal.
Test [18] deals with NADPH oxidase 2 (Homo sapiens) (UniProt P04839). Nature of the test: NOX2-dependent H2O2 signal modulators, primary screen, NOX inhibitor project, cell-based, HEK293-NOX2, PMA-stimulated, Amplex Red fluorescence (AID 1159). Note: test concentration not given here. The note with it: 45 min, higher = more signal, called active from +8 up or from −8 down.
NADPH oxidase 2 (Homo sapiens), sequence (P04839 whole entry, looked up): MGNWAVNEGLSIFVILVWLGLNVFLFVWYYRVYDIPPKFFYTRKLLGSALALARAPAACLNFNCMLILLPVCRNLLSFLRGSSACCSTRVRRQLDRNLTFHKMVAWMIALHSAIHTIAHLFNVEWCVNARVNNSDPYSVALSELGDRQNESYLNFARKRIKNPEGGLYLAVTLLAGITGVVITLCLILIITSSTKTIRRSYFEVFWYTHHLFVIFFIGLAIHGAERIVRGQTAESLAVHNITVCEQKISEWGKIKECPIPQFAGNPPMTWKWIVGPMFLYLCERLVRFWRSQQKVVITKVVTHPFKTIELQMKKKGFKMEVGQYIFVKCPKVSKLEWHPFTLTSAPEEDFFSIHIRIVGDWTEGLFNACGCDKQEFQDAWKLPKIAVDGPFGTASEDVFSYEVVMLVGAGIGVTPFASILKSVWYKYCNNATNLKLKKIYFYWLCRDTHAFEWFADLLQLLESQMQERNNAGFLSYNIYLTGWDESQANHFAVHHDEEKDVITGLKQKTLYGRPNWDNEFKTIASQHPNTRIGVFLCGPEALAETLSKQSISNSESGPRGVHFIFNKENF
Test [19] has as its target NADPH oxidase 4 (Homo sapiens) (UniProt Q9NPH5). Nature of the test: NOX4-dependent H2O2 signal modulators, primary screen, NOX inhibitor project, cell-based, HEK293-NOX4, tetracycline-induced, Amplex Red fluorescence (AID 1160). The note with it: 45 min, higher = more signal, called active from +8 up or from −8 down.
In test [20] the target is NADPH oxidase 5 (Homo sapiens) (UniProt Q96PH1). Nature of the test: NOX5-dependent H2O2 signal modulators, primary screen, NOX inhibitor project, cell-based, HEK293-NOX5, Amplex Red fluorescence (AID 1161). To be noted: HEK293-NOX5, ionomycin, 45 min, higher = more signal.
NADPH oxidase 5 (Homo sapiens), sequence (Q96PH1 whole entry, looked up): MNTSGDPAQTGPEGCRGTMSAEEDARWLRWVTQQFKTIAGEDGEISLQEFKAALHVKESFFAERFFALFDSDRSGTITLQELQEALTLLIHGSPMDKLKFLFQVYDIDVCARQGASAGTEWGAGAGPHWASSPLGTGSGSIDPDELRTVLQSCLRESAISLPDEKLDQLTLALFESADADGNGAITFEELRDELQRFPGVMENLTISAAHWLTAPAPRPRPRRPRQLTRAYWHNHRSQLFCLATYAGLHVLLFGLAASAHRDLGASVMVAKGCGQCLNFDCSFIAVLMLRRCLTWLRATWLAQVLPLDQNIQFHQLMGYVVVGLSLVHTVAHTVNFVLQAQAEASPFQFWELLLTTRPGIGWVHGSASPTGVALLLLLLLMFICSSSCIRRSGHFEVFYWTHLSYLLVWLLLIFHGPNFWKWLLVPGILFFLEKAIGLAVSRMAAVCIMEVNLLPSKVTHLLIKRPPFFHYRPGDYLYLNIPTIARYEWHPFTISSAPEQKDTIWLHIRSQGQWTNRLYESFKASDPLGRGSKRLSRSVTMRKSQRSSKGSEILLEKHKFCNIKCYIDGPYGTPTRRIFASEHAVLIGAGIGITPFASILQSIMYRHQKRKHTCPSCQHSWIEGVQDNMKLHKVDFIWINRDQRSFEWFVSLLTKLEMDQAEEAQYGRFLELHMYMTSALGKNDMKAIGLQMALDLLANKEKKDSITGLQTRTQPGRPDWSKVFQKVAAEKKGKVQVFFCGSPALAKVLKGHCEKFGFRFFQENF

Structures are written as SMILES. Calls of active or inactive are those of the source. Unless noted, the rule behind the calls is not given here.

NADPH oxidase 4 (Homo sapiens), sequence (Q9NPH5 whole entry, looked up): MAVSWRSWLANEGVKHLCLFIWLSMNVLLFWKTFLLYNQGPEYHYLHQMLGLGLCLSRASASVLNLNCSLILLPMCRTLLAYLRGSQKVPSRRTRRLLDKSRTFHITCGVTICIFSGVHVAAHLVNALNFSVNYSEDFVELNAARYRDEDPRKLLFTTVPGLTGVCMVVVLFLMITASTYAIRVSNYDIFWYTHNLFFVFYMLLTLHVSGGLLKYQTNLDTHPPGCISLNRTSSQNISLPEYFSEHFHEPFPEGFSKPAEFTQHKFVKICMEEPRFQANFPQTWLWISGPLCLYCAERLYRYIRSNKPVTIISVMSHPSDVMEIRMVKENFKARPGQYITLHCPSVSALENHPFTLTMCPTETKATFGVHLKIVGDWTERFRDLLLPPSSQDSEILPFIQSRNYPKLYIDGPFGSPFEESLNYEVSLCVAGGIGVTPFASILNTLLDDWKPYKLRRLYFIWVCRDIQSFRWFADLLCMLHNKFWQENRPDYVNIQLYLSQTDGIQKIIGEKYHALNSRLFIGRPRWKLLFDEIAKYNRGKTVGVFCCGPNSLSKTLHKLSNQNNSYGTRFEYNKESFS
Torsin-1A (Homo sapiens), sequence (O14656 whole entry, looked up): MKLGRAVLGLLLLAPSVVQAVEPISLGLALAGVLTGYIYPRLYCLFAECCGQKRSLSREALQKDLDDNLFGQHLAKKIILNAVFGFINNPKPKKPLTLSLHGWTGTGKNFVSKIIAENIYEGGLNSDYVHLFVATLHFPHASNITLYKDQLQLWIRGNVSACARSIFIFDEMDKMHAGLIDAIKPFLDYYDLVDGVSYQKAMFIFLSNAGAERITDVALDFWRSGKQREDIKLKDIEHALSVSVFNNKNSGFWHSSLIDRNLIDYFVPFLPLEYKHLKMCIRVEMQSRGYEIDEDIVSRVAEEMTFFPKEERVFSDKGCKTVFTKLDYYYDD

Consider `COC(=O)C1=CC(CCCO)=CC(c2cccs2)N(Cc2cccc(OC(F)(F)F)c2)C=C1C(=O)OC` (stereo not given), for which the composite z-score was 0.237 in test [1]; 1.93 in [6]; -0.0619 in test [7]; 1 in the test with Torsin-1A (Homo sapiens) [8]; 1.56 in the test with Torsin-1A (Homo sapiens) [9]; -0.403 in test [10]. For the same compound, the composite z-score in test [12] is -0.126. In addition, the z-score is -3.26 (inactive) in test [2]; 0.759 (inactive) in test [3]; -0.815 (inactive) in [4]; 0.0187 (inactive) in [5]; -0.504 (inactive) in test [11]; 4.92 (inactive) in test [13]. Also, the z-score is 1.34 (inactive) in [14]; 0.87 (inactive) in test [15]; 0.842 (inactive) in test [16]; -0.344 in [17]; -0.244 (inactive) in test [18]; -0.436 (inactive) in test [19]. The z-score in [20] was -0.0441.
Consider `Cc1ccccc1C(O)C1C=CC2C(=O)NC(=O)C2N1Nc1ccccn1` (stereo not given), for which the composite z-score in [1] was -0.155; in test [6], -0.15; in test [7], -0.102; in the test with Torsin-1A (Homo sapiens) [8], 0.248; with Torsin-1A (Homo sapiens) [9], 0.0151; in test [10] it was -0.224. This compound returned a composite z-score in test [12] of -0.229. Further, the z-score in test [2] was 1.14 (inactive); in test [3], -0.767 (inactive); in test [4], -0.708 (inactive); in [5], -0.474 (inactive); in test [11] it was -0.908 (inactive); in [13], 0.408 (inactive). Moreover, the z-score in [14] was 0.608 (inactive); in test [15], -0.0205 (inactive); in [16], 0.68 (inactive); in [17] it was -1.01; in test [18], -0.444 (inactive); in test [19], -2.62 (inactive). The same compound came in with a z-score in test [20] of -1.27.
In the case of `CCOC(=O)C[C@H]1[C@H](OC(=O)c2ccccc2-c2ccccc2)[C@@H](NC(=O)c2ccc3ccccc3c2)c2cc(OCCCO)ccc2N1C(=O)c1ccccc1`, the composite z-score in [1] is 0.331; in test [6], 0.157; in [7], 0.102; in the test with Torsin-1A (Homo sapiens) [8], 0.0464; with Torsin-1A (Homo sapiens) [9], 0.472; in test [10], 0.536. In test [12], this compound registered a composite z-score of -0.152. Further, the z-score was -0.399 (inactive) in test [2]; 1.6 (inactive) in [3]; 2.94 (inactive) in [4]; -0.0955 (inactive) in [5]; 0.142 (inactive) in test [11]; 1.05 (inactive) in test [13]. Besides, the z-score in test [14] is 0.844 (inactive); in [15], 0.652 (inactive); in test [16], 0.23 (inactive); in [17] it was -0.0193; in [18], 0.595 (inactive); in [19] it was 0.89 (inactive). The z-score in test [20] amounted to 1.53.
Regarding `COCCOC(=O)N1C(=O)[C@@]2(c3cc(C#CCC(C(=O)OC)C(=O)OC)ccc31)[C@H](c1ccc(OCCO)cc1)N1[C@H](c3ccccc3)[C@H](c3ccccc3)OC(=O)[C@H]1[C@@H]2C(=O)N1CCc2cc(OC)c(OC)cc2C1`, the composite z-score is 0.575 in test [1]; 0.918 in test [6]; -0.0087 in test [7]; 0.843 with Torsin-1A (Homo sapiens) [8]; 0.769 with Torsin-1A (Homo sapiens) [9]; 1.8 in test [10]. The compound also had a composite z-score in test [12] of 0.269. Moreover, the z-score is -1.35 (inactive) in test [2]; -0.119 (inactive) in test [3]; -0.0607 (inactive) in [4]; 0.936 (inactive) in [5]; -0.0746 (inactive) in [11]; 6.85 (inactive) in test [13]. The z-score is 2.56 (inactive) in test [14]; 0.324 (inactive) in test [15]; 1.78 (inactive) in test [16]; -0.215 in test [17]; 2.22 (inactive) in test [18]; 1.17 (inactive) in test [19]. Besides, the z-score in test [20] was 1.29.
For the compound `C=CCC(OC(C)=O)[C@@H]1[C@@H](N(Cc2ccc(-c3cccc(C(F)(F)F)c3)o2)C(=O)Cc2ccc(OC)cc2)c2cc(OCCCO)ccc2N1C(=O)c1ccc(-c2ccccc2)cc1` (stereo not given in full), the composite z-score in test [1] is 0.0179; in [6], 1.31; in test [7] it was 0.153; with Torsin-1A (Homo sapiens) [8], -0.368; with Torsin-1A (Homo sapiens) [9], -0.38; in test [10], 0.439. In [12], this compound registered a composite z-score of 0.235. In addition, the z-score is -1.28 (inactive) in test [2]; 0.198 (inactive) in test [3]; 1.15 (inactive) in [4]; 0.393 (inactive) in test [5]; -1.12 (inactive) in test [11]; 0.922 (inactive) in test [13]. Moreover, the z-score in test [14] is -0.393 (inactive); in [15], 1.81 (inactive); in test [16], 0.0651 (inactive); in test [17] it was -0.199; in test [18] it was -1.2 (inactive); in [19], -1.15 (inactive). Besides, in test [20], the z-score was -1.35.
Regarding `Cc1ccc(S[C@]2(C(=O)NCC(F)(F)F)CC(=O)N(Cc3cc(C(F)(F)F)cc(C(F)(F)F)c3)[C@@H]2c2ccc(CO)cc2)cc1`, the composite z-score in test [1] is -0.824; in test [6], -0.638; in test [7], -0.0933; in the test with Torsin-1A (Homo sapiens) [8], -1.5; with Torsin-1A (Homo sapiens) [9], -1.2; in test [10], 0.319. This compound had a composite z-score in test [12] of -0.146. Further, the z-score in test [2] was -0.262 (inactive); in test [3] it was 0.75 (inactive); in test [4] it was 0.182 (inactive); in test [5], -0.0993 (inactive); in [11] it was -0.415 (inactive); in test [13] it was 1.74 (inactive). Besides, the z-score is 0.594 (inactive) in test [14]; -0.573 (inactive) in [15]; 0.501 (inactive) in test [16]; -0.488 in [17]; -0.0338 (inactive) in test [18]; 0.0959 (inactive) in test [19]. In test [20], this compound displayed a z-score of 0.496.
Take `CC1CC/C=C\[C@H]2OC34C=CCN(C(C)(C)C)C(=O)[C@H]3N(CCCCCO)C(=O)[C@@H]4C2C(=O)O1` (stereo not given in full): the composite z-score in test [1] is -0.427; in test [6], -0.719; in [7], -0.253; with Torsin-1A (Homo sapiens) [8] it was -0.201; in the test with Torsin-1A (Homo sapiens) [9] it was -1.33; in test [10] it was 0.353. The compound also displayed a composite z-score in test [12] of -0.0984. The z-score is 0.356 (inactive) in test [2]; 0.477 (inactive) in [3]; -0.35 (inactive) in test [4]; -0.928 (inactive) in test [5]; -0.121 (inactive) in test [11]; 0.204 (inactive) in [13]. Also, the z-score in test [14] is 0.437 (inactive); in [15] it was -0.136 (inactive); in test [16] it was 0.21 (inactive); in test [17], -0.333; in test [18], 0.673 (inactive); in test [19], -0.225 (inactive). For the same compound, the z-score in [20] was determined as 1.3.
Regarding `COC(=O)C1=CC(CCCO)=CC(c2cccs2)N(C)C=C1C(=O)OC` (stereo not given), the composite z-score was -0.149 in test [1]; 0.0877 in test [6]; 0.0485 in test [7]; -0.186 in the test with Torsin-1A (Homo sapiens) [8]; 1.04 with Torsin-1A (Homo sapiens) [9]; -0.369 in test [10]. Also, in test [12], the composite z-score was found to be 0.147. Also, the z-score was -0.786 (inactive) in [2]; 0.321 (inactive) in [3]; -0.285 (inactive) in test [4]; -0.217 (inactive) in [5]; -0.35 (inactive) in test [11]; 2.47 (inactive) in [13]. In addition, the z-score is 0.596 (inactive) in [14]; 0.148 (inactive) in [15]; 0.426 (inactive) in test [16]; -0.481 in test [17]; 0.467 (inactive) in [18]; -1.36 (inactive) in [19]. In [20], this compound came in with a z-score of 0.931.
